Source: the supplement of paper PMC6555819

Experiments:
Experiment in all cases: PBM binding z-score (relative to random genomic background probes); higher = stronger binding; sequences stand for … in GC…GCGATTGACAGCGTAGAATGAAGG
[1] = tested on: RARb homodimer (NR concentration 270 nM)
Procedure, shortened: (§1)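 Each nuclear receptor dimer, without ligand, was incubated for 1 h on custom Agilent 4×180K protein-binding microarrays. Binding was detected with antibodies against each partner (one per run), and scanned fluorescence was regression-normalized. The binding z-scores are referenced to random human genomic background probes.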

[2] = tested on: RARg:RXRa (NR concentration 270 nM, RXRa partner concentration 90 nM)
Procedure, shortened: as §1

[3] = tested on: RARg homodimer (NR concentration 270 nM)
Procedure, shortened: as §1

[4] = tested on: RXRa DBDmut IVT, anti-RXR (DBD mutation: RXRa K156A/R161A, NR concentration 90 nM)
Procedure, shortened: as §1

[5] = tested on: RXRa homodimer (NR concentration 180 nM)
Procedure, shortened: as §1

[6] = tested on: THRa:RXRa (NR concentration 90 nM, RXRa partner concentration 90 nM)
Procedure, shortened: as §1

[7] = tested on: THRa homodimer (NR concentration 90 nM)
Procedure, shortened: as §1

[8] = tested on: VDR homodimer (NR concentration 270 nM)
Procedure, shortened: as §1

Sequence	PBM binding z-score [1]	PBM binding z-score [2]	PBM binding z-score [3]	PBM binding z-score [4]	PBM binding z-score [5]	PBM binding z-score [6]	PBM binding z-score [7]	PBM binding z-score [8]
AATACAGGGTCAATAGGCCAGAGTAGGTACGAAT	3.5	5.29	4.37	2.4	4.89	3.03	0.474	2.13
CCTACTGGGCCATCAGGTCGTTGATATCAACGTT	0.879	0.238	0.401	0.0318	0.133	1.42	1.06	0.424
TCTTGTAGATCAACAGGAGGTTAAGAATGATCGA	0.596	1.13	0.374	0.333	0.964	0.774	-0.347	0.202
CCAACTGGGCCAAGGTCATTGATCAGTCAAAGCA	3.25	3.49	2.52	1.67	3.17	3.45	2.23	2.57
GCTCGGAGGACAAGGTCAAAGCTTTGTCCGTAGA	3.35	4.56	4.54	1.32	4.4	3.57	2.09	2.02
CTTATTAGTTGACCATAAGGGCAACCGAAGCTCG	2.23	1.24	1.13	0.578	0.722	2.04	1.36	0.553
TCGAGTAGGTCAGTCGGGGCATTCAGCCAACATA	2.3	2.49	3.17	0.903	1.32	2.4	-0.201	1.42
